Assay results reported in PubChem BioAssay AID2025 (NMMLSC, 2009).
Out of some 330,000 compounds screened, about 980 (0.3%) were called active. For the sample, actives were picked, then their nearest neighbours and some compounds at random. Unmarked numbers belong to inactive results.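 How the source made its calls: active means percent response vs DMSO below 50%; inconclusive means fewer than 70 events counted for the yeast strain; inactive means the rest.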

Experiment: compounds altering RPL19A-GFP fluorescence, TOR branch – cell-based, S. cerevisiae, multiplex flow cytometry, MLPCN, primary screen (AID 2025);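 further: median channel GFP fluorescence of the barcoded RPL19A-GFP strain; ratio of sample median GFP to plate DMSO average so 100% = DMSO; lower means less RPL19A-GFP as with rapamycin TOR inhibition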
Details: S. cerevisiae RPL19A-GFP strain, 3 h, at 10 µM, stronger effect = lower value

Compound	percent response vs DMSO
O=C(CN1CCN(S(=O)(=O)c2ccc(Br)cc2)CC1)Nc1ccccc1C(=O)c1ccccc1	100%
COCCNC(=O)Nc1ccc2nc(-c3ccco3)c(-c3ccco3)nc2c1	23.4% [may fluoresce violet] (active)
COc1ccccc1CN1CCN(Cc2cc(OC)c(OC)cc2OC)CC1	106%
CC(C)=CCCC1(C)C=Cc2c(ccc3c2[nH]c2cc(O)c(C)cc23)O1 (configuration not stated)	97.2%
COc1cc(SC)ccc1C(=O)NNC(=O)C1COc2ccccc2O1 (configuration not stated)	95%
Cc1noc(C)c1S(=O)(=O)NCCc1ccc(S(N)(=O)=O)cc1	95.7%
COc1ccc(S(=O)(=O)NCCc2cc3ccc(C)c(C)c3[nH]c2=O)cc1	101%
CCOc1ncccc1C(=O)OCc1cn2cc(Cl)ccc2n1	45.3% [may fluoresce violet] (active)
O=C(COc1ccc(-n2cnnn2)cc1)Nc1ccccc1Cl	33.1% [may fluoresce violet] (active)
O=C1N(c2ccc(Cl)cc2)C(c2ccc(Cl)cc2)N2CCCN12 (configuration not stated)	95.4%
CN(C)C(=O)c1cc(Br)ccc1Cl	95.1%
COc1ccc(-c2cn3cccnc3n2)cc1	98.9%
CCCNC(=O)C(=O)Nc1cc2c3c(c1)CCC(=O)N3CCC2	100%
O=C(COc1ccc2c(c1)CCC2)N1CCN(c2ccc(F)cc2)CC1	95.3%
O=c1c2c(nc3cc(-c4cccc(Cl)c4)[nH]n13)CCCC2	99.2%
CCCCC(CC)CNC(=O)C(=O)C1C(=O)Nc2ccccc21 (configuration not stated)	96.8%
O=C(Nc1cc2c3c(c1)CC(=O)N3CCC2)c1ccccc1F	43.6% [may fluoresce violet] (active)
CSc1cccc(NC(=O)C2CCCN2S(=O)(=O)c2ccc3c(c2)CCC(=O)N3)c1 (configuration not stated)	100%
CC(C)(C)OC(=O)c1c(N)n(CCCN2CCCC2=O)c2nc3ccccc3nc12	90%
C=CCN(CC=C)S(=O)(=O)c1ccc(C(=O)Nc2nc3c(s2)CCc2ccccc2-3)cc1	103%
NC(=O)c1nsc(C(=O)N(CCCN2CCOCC2)C(C(=O)NC2CCCCC2)c2ccc(Cl)cc2)c1N (configuration not stated)	38% [may fluoresce violet] (active)
COc1ccc(NC(=O)CN(C)C(=O)CC2CCCCC2)cc1	96.3%

Compound	percent response vs DMSO
CCCOc1ccc(/C=N/NC(=O)C2CC2)c(OCCC)c1	101%
COc1ccc([N+](=O)[O-])cc1NCC(=O)c1ccc(C)cc1	104%
CN(CCc1cnn(C)c1)Cc1cn(C)nc1-c1ccccc1F	96.2%
O=C(CCC(=O)c1ccccc1)NCc1cccc(C(F)(F)F)c1	98.9%
O=C(Cn1[nH]c(=O)c2ccccc2c1=O)Nc1cccc(-c2nnc3n2CCCCC3)c1	17.9% [may fluoresce violet] (active)
Cc1cccc(NC(=S)NCc2ccc3[nH]c4c(c3c2)CCCC4)c1	105%
O=C(O)c1ccc(S(=O)(=O)N2CCOCC2)o1	47.2% [may fluoresce violet] (active)
O=C(CC(n1cncn1)C(Cl)(Cl)Cl)c1ccc([N+](=O)[O-])cc1 (configuration not stated)	104%
COc1cccc(CN2CCNC(=O)C2CC(=O)N(C)CCc2ccccn2)c1 (configuration not stated)	102%
CC(Oc1cc2oc(=O)c3c(c2cc1Cl)CCCC3)C(=O)NCc1ccncc1 (configuration not stated)	14.1% [may fluoresce violet] (active)
CC(=O)Nc1ccc(NC(=O)COC(=O)C2CCC(C(C)(C)C)CC2)cc1 (configuration not stated)	103%
COc1ccc(/C(C)=N/NC(=O)c2ccc3nc[nH]c3c2)cc1	22.1% [may fluoresce violet] (active)
Cc1cc(N2CCOCC2)nc2ccc(NC(=S)N3CCN(Cc4ccccc4)CC3)cc12	105%
COCC(C)OC(=O)c1c(N)n(CCCN2CCOCC2)c2nc3ccccc3nc12 (configuration not stated)	27% [may fluoresce violet] (active)
O=C(O)c1cc(S(=O)(=O)NC2CCCc3ccccc32)ccc1O (configuration not stated)	34.1% [may fluoresce violet] (active)
CC1CCN(C(=O)CN(c2ccc(Oc3ccccc3)cc2)S(C)(=O)=O)CC1	100%
C=CCc1cccc(/C=N/NC(=O)COc2ccc(-n3cnnn3)cc2)c1O	105%
CCNS(=O)(=O)c1ccc(NC(=O)c2cncc(Br)c2)cc1	96.5%
COc1ccc(N(CCC#N)S(=O)(=O)c2ccc(Cl)cc2)cc1	99.2%
Clc1c(OCCCn2ccnc2)ccc2ccccc12	99.7%
O=C(CCS(=O)(=O)c1ccc2c(c1)NC(=O)CS2)NCc1ccccc1Cl	100%
CCOc1ccc(S(=O)(=O)N2CCC(c3ccccc3)CC2)cc1C(=O)O	99.8%

Compound	percent response vs DMSO
COc1ccc(CN2CCCC(C(=O)c3ccc(Cl)cc3)C2)cc1Cn1cncn1 (configuration not stated)	105%
C/C(=N\NS(=O)(=O)c1ccccc1)c1c(O)cc(C)oc1=O	105%
Cc1ccc(-c2csc(NC(=O)Cn3[nH]c(=O)c4ccccc4c3=O)n2)cc1	103%
CN(NC(=O)C1CC(=O)N(c2ccccc2)C1)C1=NS(=O)(=O)c2ccccc21 (configuration not stated)	102%
COc1ccc(C(=O)Nc2ncc3c(n2)-c2ccccc2CC3)cc1	97.8%
COc1cc(OC)c(C(=O)OCC(=O)N2CC(=O)Nc3ccccc32)cc1OC	93.3%
C=CC[C@H](CC(=O)N(CCO)Cc1ccccc1)C(=O)N[C@@H](COC(=O)[C@@H](CC=C)Cc1ccc(F)cc1)Cc1ccccc1	96%
CC1(c2ccc3ccccc3c2)NC(=O)NC1=O (configuration not stated)	105%
CN1CCN(C2Cc3ccc(Cl)cc3Sc3ccc(F)cc32)CC1 (configuration not stated)	100%
COC(=O)C1=C(N)Oc2c(oc(CO)cc2=O)C1c1c(F)cccc1Cl (configuration not stated)	103%
O=C(C1CCCO1)N(c1ccc(F)cc1)C1C=CS(=O)(=O)C1 (configuration not stated)	97.9%
Cc1oc(-c2ccccc2F)nc1CS(=O)CC(=O)NCCN1CCCCC1C (configuration not stated)	100%
Cc1c(C)n2c(SCC(=O)NC3CCCC3)nnc2[nH]c1=O	88%
CN(CCCNC(=O)CN1C(=O)CC(C)(C)S(=O)(=O)c2ccccc21)C1CCCCC1	91.3%
Cc1ccc(OCC(=O)Nc2ccc(N3CCN(C(=O)c4ccco4)CC3)cc2)c(C)c1	41.5% [may fluoresce violet] (active)
COc1cc(C(=O)NCCOC(=O)c2cccc(N(C)C)c2)cc(OC)c1OC	101%
Cc1c(C(C)(C)O)[nH]c2ccc(C#N)cc12	91.7%
Cc1cc(C)cc(N(CC(=O)NC2CCCC2)C(=O)CCC(=O)Nc2cc(C)on2)c1	46.1% [may fluoresce violet] (active)
NCCCCCC(=O)N/N=C/c1ccc2nccnc2c1	48% [may fluoresce violet] (active)
COc1ccccc1OCCNCC(O)COc1cccc2[nH]c3ccccc3c12 (configuration not stated)	103%
Cc1ccc(SCc2cc(=O)[nH]c(N3CCCCC3)n2)cc1	97.5%
Cc1c(C(=O)Nc2cccc(-c3nnc4n3CCCCC4)c2)oc2ccccc12	111%

Compound	percent response vs DMSO
CC(=O)Nc1ccccc1C(=O)C(=O)Nc1ccc(F)cc1	105%
CC(=O)c1ccc(N2CCN(C(=O)CCNC(=O)Cn3ccc4ccccc4c3=O)CC2)cc1	104%
O=C(CS(=O)(=O)c1cn(Cc2ccc(Cl)cc2)c2ccccc12)N1CCOCC1	91.2%
O=C1CN(C(=O)COc2c(Cl)cccc2Cl)c2ccccc2N1	91.8%
CCOC(=O)CNC(=O)/C=C/c1c(Cl)cccc1Cl	94.2%
O=C(c1ccco1)N(Cc1nc2ccccc2c(=O)[nH]1)C1CCCC1	16.5% [may fluoresce violet] (active)
COc1ccc(C(=O)NC(Cc2ccc(OC(=O)c3ccc(OC)cc3)cc2)C(=O)O)cc1 (configuration not stated)	96.9%
Cc1cccc(N2CCN(C(=O)CN(C)S(=O)(=O)c3ccc4c(c3)CCC(=O)N4)CC2)c1C	99.3%
CC(=O)Nc1ccc(NC(=O)CC2CCCC2)cc1	42.2% [may fluoresce violet] (active)
O=C(O)CSc1nccc2ccccc12	102%
CC1(C)OC(=O)N2CCc3ccccc3C21C (configuration not stated)	99%
O=C(COc1ccccc1)Nc1cc2c3c(c1)CC(=O)N3CCC2	101%
CC(=NNC(=O)c1ccc2nc[nH]c2c1)c1ccc(Br)cc1	103%
CNS(=O)(=O)c1cccc(C(=O)NC2CCCc3ccccc32)c1 (configuration not stated)	101%
CCCCNC(=O)CCNC(=O)c1ccc(C(C)(C)C)cc1	47.4% [may fluoresce violet] (active)
CN(c1cccc(NC(=O)Nc2ccc(Cl)cc2)c1)S(C)(=O)=O	102%
CC(C)c1ccc(C2C(C#N)=C(N)Oc3c2oc(CO)cc3=O)cc1 (configuration not stated)	44% [may fluoresce violet] (active)
O=C(Nc1ccc(Cl)cc1)Nc1nnc(/C=C/c2ccccc2)s1	97.4%
Cc1ccc(SCC2=NNC(=O)C2)cc1	38.4% [may fluoresce violet] (active)
CCC(c1nnnn1Cc1ccccc1)N(Cc1cc2cc(OC)ccc2[nH]c1=O)CC1CCCO1 (configuration not stated)	94.8%
O=C(c1cc(S(=O)(=O)N2CCOCC2)ccc1Cl)N1CCOCC1	112%
